Only some compounds are listed: those with a hit (about 11% of all), similar ones and a draw of the others.
L3MBTL1 inh – blocks human L3MBTL1; Q9Y468; 0.66% of 230,000 active; AID 485360; AlphaScreen L3MBTL1–H3K9me1 peptide binding; Potency, µM (series often up to 57.1 µM), usual class: inhibitors; further: nearly all actives have a fitted effect of over 60% in size
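L3MBTL1 (50 nM) pre-complexed 30 min with biotinylated H3(1-15)K9me1 peptide (75 nM), then compounds added for 30 min at room temperature; AlphaScreen streptavidin donor/nickel chelate acceptor beads (10 ug/mL final) read after 30 min dark incubation.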
HP1b binding inh – blocks HP1-beta chromodomain binding to methylated histone tails | AlphaScreen HP1-beta / biotin-H3K9me3 peptide binding | Potency, µM (top dose mostly 114 µM), usual class: inhibitors | 0.56% of 390,000 active | AID 540317; further: nearly all actives have a fitted effect of over 70% in size
Target sequence (P83916 whole entry, looked up): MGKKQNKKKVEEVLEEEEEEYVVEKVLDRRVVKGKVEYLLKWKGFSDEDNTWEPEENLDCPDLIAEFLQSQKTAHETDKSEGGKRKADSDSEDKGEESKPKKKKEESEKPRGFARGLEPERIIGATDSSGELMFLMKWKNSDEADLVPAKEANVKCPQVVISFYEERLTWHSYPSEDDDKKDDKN
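Compound inhibition of the preformed complex between 50 nM HP1-beta and 50 nM biotinylated H3K9me3 peptide was read by AlphaScreen. Buffer was PBS pH 7.4 with 0.01% Tween-20. Incubations ran 30 min at room temperature, with 10 ug/mL donor/acceptor beads.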
G9a inh – G9a (human) methyltransferase inhibition; AID 504332; Potency, µM (series often up to 102 µM), most hits filed as inhibitors; Q96KQ7; G9a H3K9 monomethylation, AlphaScreen, 2 h; 8.8% of 350,000 active; further: nearly all actives have a fitted effect of over 75% in size
Target sequence (Q96KQ7 913-1193 limits assumed): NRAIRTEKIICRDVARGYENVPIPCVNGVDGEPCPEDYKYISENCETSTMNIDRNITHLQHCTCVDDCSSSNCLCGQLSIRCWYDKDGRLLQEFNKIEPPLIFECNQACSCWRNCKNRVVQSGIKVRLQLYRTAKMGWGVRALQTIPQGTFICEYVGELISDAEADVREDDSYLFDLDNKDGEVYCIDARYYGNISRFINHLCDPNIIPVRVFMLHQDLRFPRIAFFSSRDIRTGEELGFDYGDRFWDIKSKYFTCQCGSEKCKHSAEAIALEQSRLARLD
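Quantitative HTS format: methyltransferase activity on a biotin-tagged H3K9 peptide is measured by AlphaScreen, using a rabbit anti-monomethyl-H3K9 antibody with streptavidin donor and anti-IgG acceptor beads. Final levels are 20 nM enzyme, 500 nM peptide, 20 uM SAM; 2 h RT.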
BAZ2B inh – inhibitors of human BAZ2B bromodomain; AID 504333; 4.4% of 360,000 active; AlphaScreen BAZ2B-H3K14Ac peptide displacement; Potency, µM (series often up to 114 µM), actives largely listed as inhibitors; Q9UIF8; further: nearly all actives have a fitted effect of over 60% in size
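AlphaScreen displacement: compounds (up to 110uM) incubated 30 min at room temperature with a preformed 50 nM BAZ2B/50 nM biotinylated H3K14Ac peptide complex in PBS pH 7.4 with Tween-20. Donor and acceptor beads at 10 ug/mL final added, 20 min light-protected before reading.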
JMJD2A Tudor inh – JMJD2A Tudor domain (human) inhibition; AlphaScreen JMJD2A-Tudor / H3K4me3 peptide binding; Potency, µM (doses to about 114 µM), usual class: inhibitors; 4.4% of 390,000 active; further: nearly all actives have a fitted effect of over 50% in size
Of the large screens only hits and unclear results are named; the others gave an inactive call. The call rests on the fitted dose curve; in most records, active means well fitted inhibition curve with a large enough effect; inconclusive means small, poorly fitted or top-dose-only effect; inactive means no such curve, though single readings can be large or run the other way.

O=C(NCCc1ccccc1)c1ccc(CSc2nc3cccnc3n2Cc2ccccc2F)cc1	HP1b binding inh 25.1µM, G9a inh 2µM, BAZ2B inh 14.1µM, JMJD2A Tudor inh 5.62µM (no result: L3MBTL1 inh)
O=C(Nc1cccc([N+](=O)[O-])c1)c1cnccn1	BAZ2B inh 50µM, JMJD2A Tudor inh inconclusive
O=C(COc1ccc([N+](=O)[O-])cc1)Nc1cccc2cccnc12	none (no result: L3MBTL1 inh)
N#CC1=C(N)Oc2c(oc(CO)cc2=O)C1c1ccsc1 (stereo unspecified)	G9a inh 31.6µM, BAZ2B inh 50.1µM (no result: L3MBTL1 inh)
O=C(Nc1cccc(Oc2ccc(C(=O)O)c(C(=O)O)c2)c1)c1ccc(-c2ccccc2)cc1	HP1b binding inh inconclusive, BAZ2B inh 50µM (no result: L3MBTL1 inh, G9a inh)
COCCN1C(=O)C(=O)/C(=C(/O)c2cccc(OC)c2)C1c1ccco1 (stereo unspecified)	L3MBTL1 inh inconclusive, BAZ2B inh 79µM, JMJD2A Tudor inh inconclusive (no result: G9a inh)
CC(=O)N1CCN(CC(=O)Nc2ccc(C)c(S(=O)(=O)N(C)C)c2)CC1	HP1b binding inh inconclusive, G9a inh 4.5µM, BAZ2B inh 79µM, JMJD2A Tudor inh 5.6µM
CCCCNc1c(-c2ccc(OC)c(SC3CCCCC3)c2)nc2ccc(C)cn12	JMJD2A Tudor inh inconclusive (no result: G9a inh, BAZ2B inh)
Cc1c(C=O)c2ccccn2c1C(=O)c1ccc(Cl)c([N+](=O)[O-])c1	none (no result: BAZ2B inh)
CN(C)CCCNCCCNC(=O)/C(=N\O)c1ccccn1	G9a inh 7.9µM, BAZ2B inh 50µM, JMJD2A Tudor inh inconclusive
Cc1cc(N/C=C/C(=O)c2cccs2)ccc1F	none
O=C(C(=O)N1CCN(c2ccccc2Cl)CC1)c1c[nH]c2ccccc12	BAZ2B inh 50.1µM, JMJD2A Tudor inh inconclusive (no result: L3MBTL1 inh)
COc1ccccc1C1C(C(=O)c2sc(C)nc2C)=C(O)C(=O)N1CCN1CCOCC1 (stereo unspecified)	G9a inh 40µM
Cc1[nH]c(-c2ccc(F)cc2)cc1C(=O)N1CCN(c2ccccc2F)CC1	HP1b binding inh inconclusive, G9a inh 71µM, BAZ2B inh inconclusive, JMJD2A Tudor inh inconclusive (no result: L3MBTL1 inh)
Nc1ncnc2nc(SCC(=O)Nc3cccc(C(F)(F)F)c3)[nH]c12	G9a inh 35µM (no result: L3MBTL1 inh)
Cc1cccc(-c2noc(C3CC(=O)N(c4ccc5c(c4)OCCO5)C3)n2)c1 (stereo unspecified)	none (no result: L3MBTL1 inh)
CC(C)CC(=O)N(Cc1ccccc1)S(=O)(=O)c1ccc2c(c1)oc(=O)n2C	none (no result: L3MBTL1 inh)
COc1cc(/C=C2/SC(=S)N(CC(=O)O)C2=O)ccc1OC(=O)c1ccco1	G9a inh 44.7µM (no result: L3MBTL1 inh)
COc1ccc(S(=O)(=O)c2c(SC)nn(CC(=O)Nc3cccc(C)c3C)c2N)cc1	none (no result: L3MBTL1 inh)
OCCN1CCN(Cc2cc(Cl)c3cccnc3c2O)CC1	G9a inh 50µM, BAZ2B inh 7.9µM, JMJD2A Tudor inh 13µM (no result: L3MBTL1 inh)
COc1ccc(C)cc1NC(=O)C(c1ccccc1)N1CCN(CC(=O)N2CCOCC2)CC1 (stereo unspecified)	G9a inh 45µM
COCc1nnc(NC(=O)CS(=O)(=O)c2ccc(C)cc2)s1	G9a inh 50.1µM, JMJD2A Tudor inh inconclusive (no result: L3MBTL1 inh)
O=C(CCCCCCCC(=O)c1ccccc1)c1ccccc1	none
CC(C)C[C@H](NC(=O)C1CCN(S(=O)(=O)c2ccccc2)CC1)C(=O)NCc1ccccn1	none (no result: L3MBTL1 inh)
COc1ccccc1NC(=O)CSc1nnc2ccc(-c3cccnc3)nn12	G9a inh 40µM, BAZ2B inh 71µM
Cc1ccc(NC(=O)c2ccc(-c3cccc(Cl)c3C)o2)cc1	none (no result: L3MBTL1 inh)
Cc1ccccc1NC(=O)CSc1nc2nccnc2c(=O)n1CCc1c[nH]c2ccccc12	none (no result: L3MBTL1 inh)
CC1=CN2C(=N)/C(=C/c3ccc(Sc4ccc(Cl)cc4)o3)C(=O)N=C2S1	none
Cc1ccc(-n2nnnc2CNC(=O)c2ccccc2)cc1C	none (no result: L3MBTL1 inh)
COc1ccc(-c2nn(CCC(=O)O)cc2/C=C2\SC(N)=NC2=O)cc1OC	G9a inh inconclusive, BAZ2B inh 56.2µM, JMJD2A Tudor inh inconclusive
O=C1c2cc(Br)ccc2N(Cc2ccc(Br)cc2)S(=O)(=O)C1c1cc(Cl)c(Cl)cc1[N+](=O)[O-] (stereo unspecified)	L3MBTL1 inh inconclusive, HP1b binding inh inconclusive, JMJD2A Tudor inh 35µM (no result: G9a inh, BAZ2B inh)
O=C(NCCCn1ccnc1)C(=O)NCC(c1ccco1)N1CCN(c2ccc(F)cc2)CC1 (stereo unspecified)	G9a inh inconclusive (no result: L3MBTL1 inh, BAZ2B inh)
COc1ccc(S(=O)(=O)N2CCOCC2)cc1NC(=O)CSc1nnc(N)s1	G9a inh 45µM
Cc1ccc(C2C(C(=O)c3sc(C)nc3C)=C(O)C(=O)N2CCN(C)C)o1 (stereo unspecified)	G9a inh 45µM
O=C1N(C2CCCC2)C[C@@H]2C[C@@H](c3cccn3-c3nccs3)N3CCC[C@@]123	G9a inh 50.1µM
O=C(c1cc(COc2ccc(F)cc2F)on1)N1CC2C[C@@H]3CC1C[C@H](C2)C3	none (no result: L3MBTL1 inh)
Cc1sc(N/N=C/c2cccnc2)nc1-c1ccccc1	BAZ2B inh inconclusive, JMJD2A Tudor inh 50.1µM (no result: G9a inh)
Cc1c(CN(C)C)c2c(n1Cc1ccccc1)C(=O)c1ccc(Br)cc1-2	HP1b binding inh inconclusive, G9a inh 18µM, BAZ2B inh 22µM, JMJD2A Tudor inh 40µM (no result: L3MBTL1 inh)
O=C1C(Nc2ccccc2)=C(N2CCCCC2)C(=O)c2ccccc21	HP1b binding inh inconclusive, BAZ2B inh 25µM, JMJD2A Tudor inh 40µM
Cc1ccc(/C(O)=C2/C(=O)C(=O)N(CC(=O)O)C2c2ccc([N+](=O)[O-])cc2)cc1 (stereo unspecified)	G9a inh inconclusive, BAZ2B inh inconclusive, JMJD2A Tudor inh 50µM
COc1ccc(S(=O)(=O)N(CC(=O)N2CCN(c3ccccc3OC)CC2)c2ccccc2)cc1	G9a inh inconclusive
C=CCn1c(-c2ccccc2)n[nH]c1=S	JMJD2A Tudor inh inconclusive
CCOc1cccc2sc(N(CCCN(C)C)C(=O)c3ccc(S(=O)(=O)N(C)CC4CCCO4)cc3)nc12 (stereo unspecified)	none (no result: L3MBTL1 inh)
Cc1cc(=O)[nH]c2nnc(SCc3cccc(C(F)(F)F)c3)n12	BAZ2B inh inconclusive (no result: L3MBTL1 inh)
Cc1nc(-c2ccccc2)cs1	none (no result: L3MBTL1 inh)
Cc1ccc(NC(=O)CCCn2c(=O)c3cccn3c3ccccc32)c(C)c1	none (no result: L3MBTL1 inh)
COCCN1C(=O)C(O)=C(C(C)=O)C1c1ccc(F)cc1 (stereo unspecified)	G9a inh inconclusive, BAZ2B inh 79µM, JMJD2A Tudor inh 40µM
COC(=O)c1ccc(O)cc1	none (no result: L3MBTL1 inh)

Screens deposited in PubChem BioAssay by National Center for Advancing Translational Sciences (NCATS).
